An excerpt weighted towards active compounds, which were near 5.7% of everything screened.
DAX1 inh-1: blocks DAX1 repression of SF-1 activated StAR promoter; HEK293T StAR-luciferase reporter, SF-1/DAX-1 repression relief; inhibition, % at 6.8 µM; hit rate 1.1% among 370,000;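 active = inhibition above the mean over all tested compounds plus 3 SD, cut at about 3.6% in these data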;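 note: 0% = DAX-1 cells with DMSO and 100% = cells lacking DAX-1 with DMSO; higher inhibition means more luminescence from relief of DAX-1 repression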
hgDAF12 agonist: activates the H. glycines DAF-12 receptor ligand-binding domain; activation, % at 6.8 µM; HEK293 GAL4-hgDAF12 UAS-luciferase reporter, agonist luminescence; normalized to butyrate control; AID 687014; hit rate 1.8% among 370,000;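 active = activation above a cutoff set at the mean of all screened compounds plus 3 SD, cut at about 10% in these data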;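 note: 0% = DMSO wells and 100% = sodium butyrate wells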
DAX1 inh-2: inhibits human nuclear receptor DAX1; P51843; HEK293 Gal4-DAX1 luciferase reporter, luminescence; inhibition, % at 6.75 µM; hit rate 0.99% among 340,000;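 active = inhibition above the mean over all tested compounds plus 3 SD, cut at about 4.2% in these data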;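 note: 0% = DAX1-transfected cells with DMSO and 100% = empty-vector control cells with DMSO; inhibition shows as a rise in luminescence from relieved DAX1 repression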
ssDAF12 agonist: activates DAF-12 receptor from parasite S. stercoralis | hit rate 1% among 370,000 | AID 652126 | HEK293 ssDAF-12/GRIP1 lit1-tk-luc reporter, luminescence; % of 3 µM dafachronic acid response | activation, % at 6.8 µM;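 active = activation above the mean over all tested compounds plus 3 SD, cut at about 0.9% in these data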;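 note: 0% = DMSO-only wells and 100% = 3 µM delta7-dafachronic acid wells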
AHR act: activators of human aryl hydrocarbon receptor; P35869; AHR-responsive luciferase reporter cells, luminescence; activation, % at 5 µM; hit rate 2.5% among 320,000; AID 2796; in the data active = activation above about 47%;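 note: 0% = vehicle wells and 100% = reference agonist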
Target sequence (P35869 whole entry, looked up): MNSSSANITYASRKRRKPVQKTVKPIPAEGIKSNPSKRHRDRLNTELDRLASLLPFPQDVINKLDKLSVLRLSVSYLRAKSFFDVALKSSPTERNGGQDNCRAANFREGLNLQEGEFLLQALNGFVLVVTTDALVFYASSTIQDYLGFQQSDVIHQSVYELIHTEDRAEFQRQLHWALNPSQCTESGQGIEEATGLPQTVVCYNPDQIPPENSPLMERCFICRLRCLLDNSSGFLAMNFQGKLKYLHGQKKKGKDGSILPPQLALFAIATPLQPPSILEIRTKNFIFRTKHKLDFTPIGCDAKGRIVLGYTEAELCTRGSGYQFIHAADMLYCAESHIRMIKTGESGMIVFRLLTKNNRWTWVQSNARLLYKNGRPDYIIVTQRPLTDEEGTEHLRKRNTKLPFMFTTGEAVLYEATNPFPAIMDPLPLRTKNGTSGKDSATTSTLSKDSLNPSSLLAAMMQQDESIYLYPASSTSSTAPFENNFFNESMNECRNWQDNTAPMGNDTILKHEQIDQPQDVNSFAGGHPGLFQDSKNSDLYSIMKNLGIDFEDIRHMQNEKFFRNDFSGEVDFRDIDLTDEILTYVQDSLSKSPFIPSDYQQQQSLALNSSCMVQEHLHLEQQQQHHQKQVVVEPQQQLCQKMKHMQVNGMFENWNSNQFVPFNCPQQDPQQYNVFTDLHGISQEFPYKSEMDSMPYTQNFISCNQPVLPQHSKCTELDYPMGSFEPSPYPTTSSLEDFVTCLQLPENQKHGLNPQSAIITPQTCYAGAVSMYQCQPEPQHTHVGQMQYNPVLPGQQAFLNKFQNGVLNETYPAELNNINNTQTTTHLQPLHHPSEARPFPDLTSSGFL
hcDAF-12 act: H. contortus DAF-12 activation, primary screen; HEK293 hcDAF-12 lit1-tk-luc reporter, luminescence; 0% DMSO, 100% Δ7-dafachronic acid; activation, % at 6.8 µM; hit rate 1.4% among 370,000; AID 652067;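 active = activation above the mean of all tested compounds plus 3 SD, cut at about 5.5% in these data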;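 note: 100% = response to 3 µM Δ7-dafachronic acid high control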
LXR ag: counter-screen for hcDAF-12 agonists: agonists of human LXR-beta; HEK293 Gal4-LXR tk-luc reporter, luminescence, 24 h; normalized: DMSO 0%, positive control 100%; activation, % at 6.8 µM; AID 743027; shares compounds with hcDAF-12 act; 3,400 tested, under 10 active;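 active = mean percent activation of the reporter above a cutoff set as the average over tested compounds plus their standard deviation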
hcDAF12 conf: confirmation of H. contortus DAF-12 agonists. shares compounds with hcDAF-12 act. HEK293 hcDAF-12 lit1-tk-luc reporter, luminescence; % of Δ7-dafachronic acid response. activation, % at 6.8 µM. hit rate 61% among 3,400;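 active = mean activation across triplicate tests above the threshold derived from the earlier primary screen, cut at about 5.5% in these data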;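 note: 0% = DMSO only wells and 100% = 3 µM Δ7-dafachronic acid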
hgDAF12 ag: confirmation of H. glycines DAF-12 agonists; HEK293 GAL4-hgDAF12 luciferase reporter, agonist mode; percent of butyrate response; shares compounds with hgDAF12 agonist; activation, % at 6.8 µM; hit rate 80% among 3,300;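 active = mean activation over triplicate wells above the hit cutoff derived from the earlier primary screen, cut at about 11% in these data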;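 note: 0% = DMSO low control and 100% = 2 mM sodium butyrate high control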
LXR ag 2: LXR-beta agonism as DAF-12 counter-screen; shares compounds with hgDAF12 agonist; HEK293 Gal4-LXR luciferase reporter, 24 h; activation, % at 6.8 µM; 3,300 tested, under 10 active; AID 743051;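 active = mean activation of the triplicate above a set limit carried over from the primary screen, none filed active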
Active calls of the source: *; / = no result given.

SMILES | DAX1 inh-1 | hgDAF12 agonist | DAX1 inh-2 | ssDAF12 agonist | AHR act | hcDAF-12 act | LXR ag | hcDAF12 conf | hgDAF12 ag | LXR ag 2
CCOC(=O)c1cnc(SCc2ccc(C)cc2)nc1N | 1 | 7 | 1 | 0 | -8 | 1 | / | / | / | /
Nc1nc(N)nc(-c2ccccc2O)n1 | 0 | 4 | -1 | -1 | 18 | 2 | / | / | / | /
Cc1ccccc1-c1nnc(-c2ccccc2)o1 | 2 | 14* | 3 | 1 | 30 | 7.8* | 1 | 9.3* | 17* | 1
N#CC1(c2ccccc2)CCCN1C(=O)c1ccccc1Br (configuration not stated) | 0 | -1 | 0 | 0 | 3 | 10* | 0 | 2 | / | /
Cc1ccc(C)c(NC(=O)c2cc3ccccn3n2)c1 | 3.6* | 21* | 1 | 0 | -2 | 7.8* | 1 | 3 | 18* | 1
CC(C)c1ccc(S(=O)(=O)N2CCN(CC(=O)c3ccc(O)c(O)c3)CC2)cc1 | 0 | 1 | -1 | -1 | 3 | 0 | / | / | / | /
Fc1ccc(-c2csc(Nc3ccccn3)n2)c(F)c1 | 2 | 14* | 3 | 3.4* | 78* | 15* | 2 | 16* | 20* | 1
O=S1(=O)CCC(N2CCOCC2)C1 (configuration not stated) | -1 | -2 | 4 | -2 | -1 | -1 | / | / | / | /
O=C(CSc1ccccn1)Nc1nc2ccccc2s1 | 0 | 10 | 2 | -2 | 4 | 5 | / | / | / | /
Cc1ccc(-c2nnc(-c3ccccc3Br)o2)cc1 | 3 | 20* | 4 | 1.8* | 24 | 15* | 1 | 10* | 20* | 1
CCc1sc(C(=O)Nc2nc(C)cs2)cc1C | 3 | 15* | 0 | 0 | / | 9.2* | 2 | 6.1* | 17* | 1
Clc1cccc(CN2CCc3c([nH]c4ccccc34)C2)c1Cl | 0 | 1 | 1 | -1 | 3 | 7.0* | 0 | -1 | / | /
CCCNC(=O)Cn1c2ccccc2c2nc(=O)cc(C)n21 | 1 | 0 | 0 | 1 | 18 | 5 | / | / | / | /
CC1=NC(=O)C(N=Nc2cccc(C(=O)O)c2)N1c1ccccc1 (configuration not stated) | 3 | 16* | -4 | 1.5* | -6 | 10* | 1 | 13* | 16* | 1
Cc1cc(N2CCOCC2)n2ncc(-c3ccccc3Cl)c2n1 | 3 | 18* | 4 | 0 | / | 6.9* | 1 | 7.0* | 16* | 1
Cc1ccc(-c2ccc(SCC(=O)Nc3cc(C)on3)nn2)cc1 | 0 | 2 | 0 | -2 | 2 | 0 | / | / | / | /
COc1ccc(Nc2nccc3c2ncn3C)cc1 | 3 | 11* | 1 | 0 | -4 | 6.6* | 1 | 5 | / | /
Cc1cccc(C)c1NC(=O)CN(Cc1ccccc1)Cc1ccccc1 | -1 | -1 | / | -1 | / | -2 | / | / | / | /
O=C(Nc1ccc2ccccc2n1)c1ccccc1Cl | 1 | 16* | 3 | 0 | -4 | 7.2* | 2 | 5.7* | 18* | 1
COc1ccc(Cc2c(-c3cccc(Br)c3)nc3ccc(Cl)cn23)c(C)c1 | 2 | 5 | / | 0 | / | 2 | / | / | / | /
O=C(CSc1ncnc2ccccc12)c1cccs1 | 1 | 19* | 1 | 2.4* | 25 | 16* | 1 | 8.8* | 17* | 1
COc1cccc(C(=O)O/N=C(\N)c2ccc(C)cc2)c1 | 2 | 16* | 4.5* | 0 | 68* | 9.7* | 1 | 7.2* | 20* | 1
O=S(=O)(Nc1nc2ccccc2nc1N1CCc2ccccc2C1)c1ccc(Cl)cc1 | 4.3* | 20* | 0 | 2.5* | 63* | 16* | 0 | 6.3* | 24* | 1
COc1ccc(/C=N\NC(=O)c2ccccc2F)cc1COc1ccc(F)cc1F | -1 | 0 | 0 | -1 | 14 | -2 | / | / | / | /
O=C(O)c1cccc(COc2ccc3c(c2)CCC3)c1 | 3.6* | 14* | -9 | 2.8* | -11 | 10* | 2 | 12* | 23* | 1
SMILES | DAX1 inh-1 | hgDAF12 agonist | DAX1 inh-2 | ssDAF12 agonist | AHR act | hcDAF-12 act | LXR ag | hcDAF12 conf | hgDAF12 ag | LXR ag 2
S=C(Nc1ccc(Cl)cc1)c1nc2ccccc2[nH]1 | 4 | 18* | 2 | 0 | 37 | 7.3* | 1 | 6.5* | 16* | 1
CCN(c1ccccc1)S(=O)(=O)c1ccc(Cl)c(NC(=O)COC(=O)C2CC2C)c1 (configuration not stated) | -1 | -1 | 0 | -2 | 1 | -1 | / | / | / | /
COCc1nnc(NC(=O)c2ccc(OC)cc2OC)s1 | 2 | 15* | 0 | 0 | -1 | 6.8* | 1 | 4 | 12* | 1
Nc1cccc(NC(=O)CCC(=O)NCc2ccco2)c1 | 0 | -2 | 1 | -1 | 1 | 2 | / | / | / | /
Cn1cnnc1SCC(=O)NCCC(c1ccccc1)c1ccccc1 | 0 | 0 | 0 | -1 | -2 | -1 | / | / | / | /
COCCN(C(=S)Nc1cc(C)ccc1C)C(C)c1cccnc1 (configuration not stated) | 0 | 0 | 0 | -1 | -1 | -2 | / | / | / | /
CCCCCCCCC1=NCCc2c1[nH]c1ccccc21 | 0 | 5 | 1 | 0 | 36 | 5 | / | / | / | /
Cc1csc(NC(=O)c2cc3c(s2)CCC3)n1 | 3 | 17* | -1 | 1 | 5 | 7.4* | 2 | 9.0* | 18* | 1
CCC1=Nc2ccccc2NC2=C1C(=O)CCC2 | 4 | 14* | 2 | 2.6* | 47 | 15* | 0 | 7.9* | 10 | 0
O=C(Nc1nnc(Cc2ccccc2)s1)c1cccnc1 | 0 | -2 | 1 | 0 | 5 | 1 | / | / | / | /
Fc1ccc(-n2nnc(-c3ccccc3Cl)n2)cc1 | -1 | 0 | 0 | -2 | 1 | -2 | / | / | / | /
NC(=O)c1c(NC(=O)c2ccco2)sc2c1CCC2 | 2 | 14* | 2 | 1.1* | 76* | 6.7* | 1 | 8.9* | 17* | 1
Cc1ccc(-c2csc(Nc3ccccn3)n2)cc1 | 2 | 16* | -3 | 2.2* | 43 | 8.2* | 2 | 9.9* | 19* | 1
